The values that follow come from PubChem BioAssay (NCATS).

Results filed as inconclusive are left out. A number with no mark means an inactive call. The source made the active and inactive calls. Calls come from the whole dose curve; as a rule, active = well fitted inhibition curve with a large enough effect; inconclusive = small, poorly fitted or top-dose-only effect; inactive = flat fitted curve, though single readings scatter.

Test [1] in a line: qHTS profiling for inhibitors of Plasmodium falciparum proliferation (AID 504749).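 For activity, negative = inhibition: 0% = DMSO vehicle and full inhibition = artemisinin control.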 Note: nearly all actives have a fitted effect of over 60% in size. To be noted: P. falciparum in erythrocytes, SYBR Green DNA, 72 h. A digest of the protocol: (§1)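 Fluorescence of SYBR Green-bound parasite DNA, read at 485/535 nm, served as the growth measure. Infected erythrocytes were cultured with compound 72 h; artemisinin (0.29 uM) and DMSO wells defined the normalization range.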

Test [2] relates to 3D7. Described as above. To be noted: P. falciparum in erythrocytes, SYBR Green DNA, 72 h; series mostly up to 28.7 µM. In short, it runs like this:
as §1

Test [3] has as its system AA1029. Described as above. As to conditions: P. falciparum in erythrocytes, SYBR Green DNA, 72 h; series mostly up to 28.7 µM. A digest of the protocol:
as §1

For test [4], the system named is AS120. The test is described as above. As to conditions: P. falciparum in erythrocytes, SYBR Green DNA, 72 h; series mostly up to 28.7 µM. A digest of the protocol:
as §1

Test [5] has as its system ATS95. The test is described as above. As to conditions: P. falciparum in erythrocytes, SYBR Green DNA, 72 h; series mostly up to 28.7 µM. A digest of the protocol: as §1
Test [6] concerns C2A. The description is as above. As to conditions: P. falciparum in erythrocytes, SYBR Green DNA, 72 h; series mostly up to 28.7 µM. A digest of the protocol:
as §1

In test [7] the test system is CP185. The description is as above. As to conditions: P. falciparum in erythrocytes, SYBR Green DNA, 72 h; series mostly up to 28.7 µM. In short, it runs like this: as §1
Test [8] has as its system CP191. The description is as above. To be noted: P. falciparum in erythrocytes, SYBR Green DNA, 72 h; series mostly up to 28.7 µM. In short, it runs like this:
as §1

Test [9] has as its system CP192. The description is as above. To be noted: P. falciparum in erythrocytes, SYBR Green DNA, 72 h; series mostly up to 28.7 µM. In short, it runs like this: as §1
The subject of test [10] is CP194. The test is described as above. To be noted: P. falciparum in erythrocytes, SYBR Green DNA, 72 h; series mostly up to 28.7 µM. In short, it runs like this: as §1
Test [11] deals with CP201. The description is as above. To be noted: P. falciparum in erythrocytes, SYBR Green DNA, 72 h; series mostly up to 28.7 µM. A digest of the protocol:
as §1

The test system of test [12] is CP203. The test is described as above. To be noted: P. falciparum in erythrocytes, SYBR Green DNA, 72 h; series mostly up to 28.7 µM. In short, it runs like this:
as §1

In test [13] the test system is CP211. Described as above. As to conditions: P. falciparum in erythrocytes, SYBR Green DNA, 72 h; series mostly up to 28.7 µM. In short, it runs like this:
as §1

Test [14] relates to CP215. The description is as above. As to conditions: P. falciparum in erythrocytes, SYBR Green DNA, 72 h; series mostly up to 28.7 µM. A digest of the protocol: as §1
For test [15], the system named is 7G8. The description is as above. As to conditions: P. falciparum in erythrocytes, SYBR Green DNA, 72 h; series mostly up to 28.7 µM. A digest of the protocol: as §1
Test [16] has as its system ATS189. The description is as above. As to conditions: P. falciparum in erythrocytes, SYBR Green DNA, 72 h; series mostly up to 28.7 µM. In short, it runs like this:
as §1

Where [17] appears, read: at 12.8 µM (top of the series), parasite line A.
Where [18] appears, read: at 12.8 µM (top of the series), parasite line B.
The mark [19] stands for this setting: at 28.7 µM (top of the series), parasite line A.
Where [20] appears, read: at 28.7 µM (top of the series), parasite line B.
Potency is the fitted concentration of half-maximal effect.

`NCc1ccc(S(N)(=O)=O)cc1`: the activity, negative = inhibition in test [1] (setting [17]) was 6.73%; in test [1] (setting [18]) it was 11%. For the same compound, the Potency entry in [2], in test [3], in [4], in test [5], in [6] and in test [7] was “inactive” in each case. The Potency result in test [12] and in [14] was “inactive” in each case. Further, the call in test [8], in [9], in test [10], in test [11] and in [13] was inactive.

As for `COc1ccc2cc(CCC(C)=O)ccc2c1`, the activity, negative = inhibition was 8.55% in test [1] (setting [17]) and 1.23% in test [1] (setting [18]). In addition, the Potency entry in [2], in test [15], in [3], in [16], in test [5] and in test [6] was “inactive” in each case. Further, the Potency entry in [7] and in [14] was “inactive” throughout. The outcome in test [8], in test [9], in test [10], in test [11] and in test [13] was inactive.

With `Cc1c(NC(=O)c2cccnc2)c(=O)n(-c2ccccc2)n1C`, the activity, negative = inhibition in [1] (setting [17]) was 17.3%; in test [1] (setting [18]), 5.39%. Besides, the Potency entry in test [2], in test [3], in test [4], in [16], in [5] and in test [6] was “inactive” throughout. Besides, the Potency result in test [7] and in test [12] was “inactive” throughout. In addition, the outcome in [8], in [9], in [10], in test [11] and in test [13] was inactive.

As to `Cc1cc(C)c(NC(=O)CN(CC(=O)O)CC(=O)O)c(C)c1Br`, the Potency result in [2], in test [15], in [12] and in [14] was “inactive” each time. The result in [9], in test [10], in test [11] and in [13] was inactive.

As for `CC(=O)N(CC(O)CO)c1c(I)c(C(=O)NCC(O)CO)c(I)c(C(=O)NCC(O)CO)c1I` (stereo not drawn), the values for the activity, negative = inhibition in [1] (setting [19]) and in [1] (setting [20]) were 7.48% and 5.34%, respectively. The Potency result in [2], in test [3], in test [4], in [5], in test [6] and in [7] was “inactive” each time. Besides, the Potency result in [12] and in [14] was “inactive” each time. In addition, in test [15], the Potency was 11.2 µM (active). For the same compound, the result in test [9], in [10], in test [11] and in [13] was inactive.

As for `CC(CN(C)C)C(C)(O)Cc1ccc(Cl)cc1` (stereo not drawn), the activity, negative = inhibition in test [1] (setting [19]) was 6.13%; in [1] (setting [20]) it was 10.7%. For the same compound, the Potency result in [2] and in test [6] was “inactive” throughout. The result in [8] and in [11] was inactive.

For the compound `COc1nccnc1NS(=O)(=O)c1ccc(N)cc1`, the activity, negative = inhibition was 0.889% in test [1] (setting [19]) and -0.327% in test [1] (setting [20]). The Potency entry in test [15], in test [3], in test [4], in test [16], in [5] and in test [6] was “inactive” in each case. Also, the Potency entry in test [7] and in [12] was “inactive” each time. Moreover, the compound was called inactive in [8], in test [9], in [10], in test [11] and in test [13].

For the compound `Cc1c(I)c(=O)n(-c2ccccc2)n1C`, the activity, negative = inhibition in [1] (setting [19]) was 2.47%. The Potency entry in [2], in test [15], in test [3], in [4], in [16] and in [5] was “inactive” each time. Further, the Potency entry in test [6], in [7], in test [12] and in [14] was “inactive” throughout. For the same compound, the compound was called inactive in [8], in test [9], in [10], in [11] and in test [13].

In the case of `O=C1CC[C@@H](C(=O)O)N1`, the activity, negative = inhibition in test [1] (setting [19]) was 0.206%; in test [1] (setting [20]), 18.2%. In addition, the Potency entry in [2], in test [3], in [4], in [16], in test [5] and in test [6] was “inactive” in each case. In addition, the Potency result in test [7], in test [12] and in test [14] was “inactive” each time. Moreover, the compound was classed as inactive in test [8], in [9], in test [10], in test [11] and in test [13].

As to `O=C(O)CCCCC1CCSS1` (stereo not drawn), the activity, negative = inhibition in test [1] (setting [19]) is 5.2%; in test [1] (setting [20]), 12.3%. Further, the Potency entry in test [2], in test [3], in test [4], in test [16], in test [5] and in test [6] was “inactive” each time. Besides, the Potency result in test [7], in test [12] and in test [14] was “inactive” each time. Besides, the call in test [8], in [9], in test [10], in test [11] and in test [13] was inactive.

On to `CC(=O)SC[C@@H](Cc1ccccc1)C(=O)NCC(=O)OCc1ccccc1`, for which the activity, negative = inhibition in test [1] (setting [17]) is -4.01%; in test [1] (setting [18]), -5.82%. The Potency entry in test [2], in test [3], in test [4], in test [16], in [5] and in test [6] was “inactive” in each case. Further, the Potency result in test [7] and in test [14] was “inactive” in each case. For the same compound, the compound was classed as inactive in [8], in [9], in test [10], in test [11] and in [13].

With `CCCCCCCCCCC(CO)CCCCCCCC` (stereo not drawn), the activity, negative = inhibition in [1] (setting [19]) is -1.63%; in test [1] (setting [20]), 6.03%. Besides, the Potency entry in test [2], in test [3], in [4], in test [16], in test [5] and in [6] was “inactive” throughout. For the same compound, the Potency entry in test [7], in [12] and in test [14] was “inactive” each time. The result in test [8], in test [9], in [10], in [11] and in test [13] was inactive.
